# Unmarked numbers belong to inactive results. Inconclusive results are not listed. A call without a number means that no potency is given here. The source made the active and inactive calls. Unless noted, calls come from the whole dose curve; as a rule, active = well fitted curve in the direction sought with a large enough effect in the repeat runs; inconclusive = weak or mixed curves; inactive = no such curve, though single readings can be large; an effect the other way counts as inactive or inconclusive.
# Key:
# [1] = target: Luciferin 4-monooxygenase (Photinus pyralis) (UniProt P08659); test: qHTS assay to identify small molecule inhibitors of firefly luciferase (AID 1224835); note: nearly all actives have a fitted effect of over 25% in size; note: potency is the fitted concentration of half-maximal effect
# Summary of the method: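 Quantitative HTS format; KM concentrations of both substrates. Purified P. pyralis FLuc activity quantified from luminescence images.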
# [2] = qHTS assay to identify small molecule agonists of the constitutive androstane receptor (CAR) signaling pathway - cell viability counter screen (AID 1224836); note: nearly all actives have a fitted effect of over 45% in size; note: potency is the fitted concentration of half-maximal effect
# Summary of the method: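 Cells were seeded and incubated 4 hrs. Compounds were added across 15 concentrations together with PK11195 at 0.75 uM final. Plates were incubated 23 hrs at 37 C. CellTiter-Fluor was added and fluorescence measured.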
# [3] = qHTS assay to identify small molecule antagonists of the constitutive androstane receptor (CAR) signaling pathway - cell viability counter screen (AID 1224837); note: nearly all actives have a fitted effect of over 45% in size; note: potency is the fitted concentration of half-maximal effect
# Summary of the method: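 HepG2 cells stably expressing hCAR and a CYP2B6-2.2kb reporter were plated and pre-incubated 4 hr at 37 C/5% CO2, then given compounds at 15 concentrations plus 50 nM CITCO (final). After 23 hr, viability was read by CellTiter-Fluor fluorescence.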
# [4] = qHTS assay to identify small molecule antagonists of the estrogen related receptor signaling pathway with the pleiotropic PPARgamma coactivator (PGC) from Tox21 10K library - cell viability counter screen (AID 1224840; active = well fitted cell-killing curve with a large enough effect in the repeat runs, not every such curve was filed as active; note: nearly all actives have a fitted effect of over 40% in size; note: potency is the fitted concentration of half-maximal effect)
# Summary of the method: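 PGC/ERR cells were seeded at 2,000 cells/well and left 6 hours at 37 C/5% CO2 before pin-tool addition of compounds in DMSO. After 17.5 hours at 37 C, CellTiter-Fluor was added and fluorescence read 30 minutes later.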
# [5] = target: Thyrotropin receptor (Homo sapiens) (UniProt P16473); test: qHTS assay to identify small molecule agonists of the thyroid stimulating hormone receptor (TSHR) signaling pathway (AID 1224843; calls by dose curve; note: nearly all actives have a fitted effect of over 45% in size)
# Summary of the method: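 TSHR-expressing HEK293 cells (800 per well) were exposed to compounds for 30 min at room temperature. cAMP was then detected by HTRF competition with cAMP-d2 and anti-cAMP cryptate, read after 1 h at room temperature. Fifteen concentrations, triplicate.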
# [6] = qHTS assay to identify small molecule agonists of the hypoxia (HIF-1) signaling pathway - cell viability counter screen (AID 1224844; calls by dose curve; note: nearly all actives have a fitted effect of over 50% in size)
# Summary of the method: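 HRE-bla ME-180 cells in medium with 0.5% dialyzed FBS were preincubated 5 hrs at 37C, exposed to compounds for 17 hrs, then viability was read as CellTiter-Glo luminescence after 30 min at room temperature, in the reporter wells.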
# [7] = qHTS assay to identify small molecule agonists of H2AX (AID 1224845; active = well fitted activation curve with a large enough effect in the signal ratio in the repeat runs, not every such curve was filed as active; the % refers to the signal ratio)
# Summary of the method: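 Wild-type CHO-K1 cells plated overnight, then exposed 3 hr at 37C to compounds at 15 concentrations (0.76% DMSO). Lysed, then HTRF anti-pH2AX(S139)-cryptate/anti-H2AX-d2 detection after 24 hr at room temperature; emissions 665 and 620 nm.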
# [8] = qHTS assay to identify small molecule agonists of the hypoxia (HIF-1) signaling pathway (AID 1224846; active = well fitted activation curve with a large enough effect in the signal ratio in the repeat runs, not every such curve was filed as active; the % refers to the signal ratio)
# Summary of the method: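 HRE-bla ME-180 cells (beta-lactamase reporter under hypoxia response element) were plated at 2,000 cells/well in medium with 0.5% dialyzed FBS, rested 5 hrs, then given compounds in DMSO for 17 hrs at 37C, 5% CO2. Reporter induction was read with CCF4-AM FRET substrate.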
# [9] = qHTS RealTime-Glo MT Cell Viability Assay in HepG2 cells - 24 hour (AID 1224867); note: nearly all actives have a fitted effect of over 50% in size; note: potency is the fitted concentration of half-maximal effect
# Summary of the method: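 Cell number in HepG2 cultures estimated from NanoLuc luminescence generated by metabolic reduction of a prosubstrate by living cells. The homogeneous, nonlytic format allowed repeated reads at 0, 8, 16, 24, 32 and 40 h of compound exposure.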
# [10] = qHTS RealTime-Glo MT Cell Viability Assay in HEK293 cells - 32 hour (AID 1224868); note: nearly all actives have a fitted effect of over 50% in size; note: potency is the fitted concentration of half-maximal effect
# Summary of the method: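 Homogeneous bioluminescent viability format in HEK293 cells (600 cells/well). Following 5 h at 37 C/5% CO2, 23 nL compound was pintooled; the signal was measured repeatedly during 40 h incubation.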
# [11] = A CellTox Green Cytotoxicity Assay to monitor cytotoxicity in HEK293 cells - 0 hour (AID 1224869); note: nearly all actives have a fitted effect of over 50% in size
# Summary of the method: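 HEK293 cells premixed with CellTox Green dye were seeded at 600 cells/well and left 5 h at 37 C/5% CO2 before pin transfer of 23 nL compound in DMSO. Fluorescence from dye bound to dead-cell DNA was read during 40 h treatment.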
# [12] = qHTS RealTime-Glo MT Cell Viability Assay in HepG2 cells - 40 hour (AID 1224870); note: nearly all actives have a fitted effect of over 50% in size; note: potency is the fitted concentration of half-maximal effect
# Summary of the method: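 HepG2 cells mixed with RealTime-Glo MT reagents (NanoLuc plus cell-permeant prosubstrate) were seeded at 600 cells/well, incubated 5 h at 37 C/5% CO2, then pinned with compounds in DMSO; nonlytic luminescence tracked viability during 40 h treatment.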
# [13] = target: Nuclear receptor subfamily 1 group I member 3 (Homo sapiens) (UniProt Q14994); test: qHTS assay to identify small molecule antagonists of the constitutive androstane receptor (CAR) signaling pathway (AID 1224838); note: nearly all actives have a fitted effect of over 40% in size; note: potency is the fitted concentration of half-maximal effect
# Summary of the method: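 HepG2 cells stably co-transfected with hCAR and a CYP2B6-2.2kb luciferase reporter were seeded 4 h before compound addition at 15 concentrations. Cells were stimulated with 50 nM CITCO (final) for 24 h at 37 C; luciferase luminescence was then read.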
# [14] = target: Nuclear receptor subfamily 1 group I member 3 (Homo sapiens) (UniProt Q14994); test: qHTS assay to identify small molecule agonists of the constitutive androstane receptor (CAR) signaling pathway (AID 1224839); note: nearly all actives have a fitted effect of over 15% in size; note: potency is the fitted concentration of half-maximal effect;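 for activation: HepG2 cells stably carrying human CAR and a CYP2B6 luciferase reporter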
# Summary of the method: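 Cells were plated and incubated 4 hrs, then dosed with compounds at 15 concentrations. PK11195 was added to 0.75 uM final. After 24 hrs at 37 C, luciferase luminescence was measured.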
# [15] = qHTS assay to identify small molecule agonists of H2AX - cell viability counter screen (AID 1224847; calls by dose curve; note: top concentration of the series differs between compounds; nearly all actives have a fitted effect of over 30% in size)
# Summary of the method: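 Cytotoxicity counter screen in wild-type CHO-K1 cells: a 3 hr compound treatment at 37C across 15 concentrations, followed by CellTiter-Glo luminescence to gauge viable cells.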
# [16] = qHTS assay to identify small molecule antagonists of the estrogen related receptor signaling pathway with the pleiotropic PPARgamma coactivator (PGC) from Tox21 10K library (AID 1224841; call rule not given here)
# Summary of the method: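 PGC/ERR reporter cells were seeded at 2,000 cells/well and held 6 hours at 37 C/5% CO2 before pin-tool addition of compounds in DMSO. After 18 hours at 37 C, One-Glo was added and luminescence read after 30 minutes at room temperature.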
# [17] = qHTS assay to identify small molecule agonists of the estrogen related receptor signaling pathway with the pleiotropic PPARgamma coactivator (PGC) from Tox21 10K library (AID 1224842); note: nearly all actives have a fitted effect of over 15% in size
# Summary of the method: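 PGC/ERR reporter cells (NTP line) were seeded 2,000 per well, rested 6 h at 37 C/5% CO2, then pin-dosed with compounds in DMSO for 18 h at 37 C; luciferase read by One-Glo luminescence after 30 min at room temperature.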
# [18] = qHTS assay to identify small molecule agonists of the estrogen related receptor (ERR) signaling pathway from Tox21 library (AID 1224849; calls by dose curve; note: nearly all actives have a fitted effect of over 15% in size); settings: ERR reporter cell line, ONE-Glo luciferase, 18 h; at 92.4 µM (top of the series) unless noted
# Summary of the method: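 ERR reporter cell line (NTP) seeded, rested 6 h at 37 C/5% CO2, then pinned with Tox21 compounds in DMSO. After 18 h at 37 C, ONE-Glo luciferase luminescence was read following 30 min at room temperature.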
# [19] = qHTS assay to identify small molecule antagonists of the estrogen related receptor (ERR) signaling pathway from Tox21 library (AID 1224848); note: nearly all actives have a fitted effect of over 50% in size
# Summary of the method: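 Cells: ERR line, 2,000/well; 6 h preincubation 37 C/5% CO2. Cpd in DMSO via pin tool; 18 h, 37 C. ONE-Glo, 30 min RT, luminescence.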
# Nuclear receptor subfamily 1 group I member 3 (Homo sapiens), sequence (Q14994 whole entry, looked up): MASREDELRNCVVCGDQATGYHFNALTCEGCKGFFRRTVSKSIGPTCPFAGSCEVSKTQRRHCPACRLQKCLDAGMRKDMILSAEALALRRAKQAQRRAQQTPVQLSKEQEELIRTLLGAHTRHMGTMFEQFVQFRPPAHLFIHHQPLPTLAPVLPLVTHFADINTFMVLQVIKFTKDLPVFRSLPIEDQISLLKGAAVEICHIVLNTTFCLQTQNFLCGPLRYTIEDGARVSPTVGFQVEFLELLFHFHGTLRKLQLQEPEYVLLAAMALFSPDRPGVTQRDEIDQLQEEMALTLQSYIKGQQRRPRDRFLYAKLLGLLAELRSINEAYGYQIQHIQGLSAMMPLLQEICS
# Luciferin 4-monooxygenase (Photinus pyralis), sequence (P08659 whole entry, looked up): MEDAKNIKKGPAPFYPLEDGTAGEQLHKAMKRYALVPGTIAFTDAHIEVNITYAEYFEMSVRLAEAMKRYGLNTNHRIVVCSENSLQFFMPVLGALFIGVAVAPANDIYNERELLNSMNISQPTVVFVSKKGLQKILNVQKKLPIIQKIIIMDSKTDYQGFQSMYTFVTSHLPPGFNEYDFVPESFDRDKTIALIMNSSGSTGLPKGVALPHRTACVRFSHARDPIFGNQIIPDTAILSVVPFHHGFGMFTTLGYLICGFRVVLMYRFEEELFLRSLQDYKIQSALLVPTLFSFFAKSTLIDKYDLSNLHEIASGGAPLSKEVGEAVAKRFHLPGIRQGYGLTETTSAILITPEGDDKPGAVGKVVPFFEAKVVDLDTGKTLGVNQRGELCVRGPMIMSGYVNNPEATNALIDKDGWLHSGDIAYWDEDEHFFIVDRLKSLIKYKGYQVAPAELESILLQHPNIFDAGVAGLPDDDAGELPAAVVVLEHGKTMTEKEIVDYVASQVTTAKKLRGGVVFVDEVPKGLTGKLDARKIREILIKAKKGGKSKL
# Thyrotropin receptor (Homo sapiens), sequence (P16473 whole entry, looked up): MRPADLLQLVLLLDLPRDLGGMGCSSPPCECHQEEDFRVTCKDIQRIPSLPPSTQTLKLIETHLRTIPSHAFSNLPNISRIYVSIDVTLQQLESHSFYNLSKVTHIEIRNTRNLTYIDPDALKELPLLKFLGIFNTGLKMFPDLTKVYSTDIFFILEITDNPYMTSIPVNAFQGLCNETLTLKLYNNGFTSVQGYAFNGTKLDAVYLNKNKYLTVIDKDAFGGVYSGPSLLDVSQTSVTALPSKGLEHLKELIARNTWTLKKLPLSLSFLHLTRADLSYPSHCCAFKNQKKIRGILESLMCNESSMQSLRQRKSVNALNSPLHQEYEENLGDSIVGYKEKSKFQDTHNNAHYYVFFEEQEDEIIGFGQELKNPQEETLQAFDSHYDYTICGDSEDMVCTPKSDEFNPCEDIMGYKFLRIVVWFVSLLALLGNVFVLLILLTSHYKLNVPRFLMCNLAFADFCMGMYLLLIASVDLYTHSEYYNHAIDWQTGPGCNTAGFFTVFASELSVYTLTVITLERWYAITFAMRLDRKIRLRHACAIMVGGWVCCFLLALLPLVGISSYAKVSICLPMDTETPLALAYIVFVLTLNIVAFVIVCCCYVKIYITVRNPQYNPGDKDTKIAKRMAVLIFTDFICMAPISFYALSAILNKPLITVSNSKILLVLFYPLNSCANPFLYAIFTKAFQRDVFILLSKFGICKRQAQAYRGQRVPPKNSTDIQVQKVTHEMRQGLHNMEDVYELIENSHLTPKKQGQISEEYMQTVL
SMILES,Potency [1],Potency [2],Potency [3],Potency [4],Potency [5],Potency [6],Potency [7],outcome [8],Potency [9],Potency [10],Potency [11],Potency [12],Potency [13],Potency [14],Potency [15],Potency [16],Potency [17],"activity change, positive = activation [18]",Potency [19]
CCCCCCOC(=O)CCCCC,inactive,inactive,inactive,inactive,inactive,inactive,inactive,inactive,inactive,inactive,inactive,inactive,–,–,–,–,–,–,–
Nc1nc2ccc(OC(F)(F)F)cc2s1,24.5 µM (active),inactive,inactive,inactive,–,inactive,inactive,–,inactive,–,inactive,–,inactive,11.9 µM (active),inactive,–,–,–,–
CO[C@@H]1[C@@H](OC)[C@H](C)[C@@](O)(CC(=O)O)O[C@H]1[C@H](C)[C@H]1O[C@@]2(CC[C@@](C)([C@H]3CC[C@@](C)([C@@H]4O[C@@H]([C@H]5O[C@](C)(O)[C@H](C)C[C@@H]5C)C[C@@H]4OC4C[C@H](OC)[C@@H](OC)[C@H](C)O4)O3)O2)C[C@H](O)[C@H]1C (stereo not given in full),inactive,5.31 µM (active),4.73 µM (active),0.75 µM (active),–,–,inactive,–,5.35 µM (active),3.01 µM (active),inactive,6.01 µM (active),9.44 µM (active),–,–,–,–,–,–
CCCCCc1ccco1,inactive,inactive,inactive,inactive,–,inactive,inactive,inactive,inactive,inactive,inactive,inactive,–,inactive,–,–,–,–,–
O=C(c1ccccc1)c1ccc(O)cc1,–,inactive,inactive,inactive,inactive,inactive,–,inactive,inactive,–,inactive,–,inactive,–,–,inactive,inactive,-59.8%,–
Cc1oc(=O)oc1COC(=O)[C@@H]1N2C(=O)[C@@H](NC(=O)[C@H](N)c3ccccc3)[C@H]2SC1(C)C,inactive,inactive,inactive,inactive,inactive,inactive,inactive,inactive,inactive,–,inactive,inactive,–,–,inactive,inactive,inactive,1.21% [at 42.5 µM],inactive
Cc1ccc(N(CC2=NCCN2)c2cccc(O)c2)cc1,inactive,inactive,inactive,inactive,–,inactive,inactive,–,inactive,inactive,–,–,–,inactive,–,–,–,–,–
COC(CC(C)CCCC(C)(C)O)OC (stereo not given),inactive,inactive,inactive,inactive,–,inactive,inactive,inactive,inactive,inactive,inactive,–,inactive,inactive,inactive,–,–,–,–
Cc1cccc(C)c1NC(=O)c1cc(S(N)(=O)=O)c(Cl)cc1O,–,inactive,inactive,inactive,–,inactive,inactive,inactive,inactive,inactive,inactive,inactive,inactive,inactive,inactive,–,–,–,–
CCOC(=O)c1ccc(NC(=O)CN2CCCCC2)cc1,inactive,inactive,inactive,inactive,inactive,inactive,inactive,inactive,inactive,inactive,inactive,–,inactive,–,inactive,inactive,–,5.71% [at 42.5 µM],inactive
CC(C)(C)C1(CCc2ccc(Cl)cc2)CO1 (stereo not given),inactive,inactive,inactive,inactive,–,inactive,inactive,inactive,inactive,–,inactive,inactive,inactive,inactive,inactive,–,–,–,–
CCNc1nc(N)nc(Cl)n1,inactive,inactive,inactive,inactive,inactive,inactive,inactive,inactive,inactive,–,inactive,inactive,–,inactive,–,inactive,inactive,3.57%,inactive
CSSc1ccoc1C,inactive,inactive,inactive,inactive,inactive,inactive,inactive,inactive,inactive,inactive,inactive,–,–,inactive,inactive,–,–,–,–
COc1cc(NS(=O)(=O)c2ccc(N)cc2)nc(C)n1,inactive,inactive,inactive,inactive,–,inactive,inactive,inactive,–,inactive,inactive,inactive,–,inactive,inactive,inactive,inactive,5.82% [at 42.5 µM],inactive
COc1ccc(N)c([N+](=O)[O-])c1,inactive,inactive,inactive,inactive,–,inactive,–,inactive,inactive,inactive,inactive,inactive,inactive,inactive,–,–,–,–,–
CC1CCCO1 (stereo not given),inactive,inactive,inactive,inactive,–,inactive,inactive,inactive,inactive,inactive,inactive,inactive,–,inactive,inactive,–,–,–,–
CS(=O)(=O)c1ccc([C@@H](C[C@H]2CCC(=O)C2)C(=O)Nc2cnccn2)cc1Cl,inactive,inactive,inactive,inactive,inactive,–,inactive,inactive,inactive,inactive,inactive,inactive,inactive,inactive,–,–,–,–,–
O=C1NC(=O)c2cccc3cccc1c23,inactive,inactive,inactive,inactive,inactive,–,–,inactive,inactive,inactive,inactive,inactive,inactive,inactive,inactive,–,–,–,–
c1ccc(CNc2ncnc3c2ncn3C2CCCCO2)cc1 (stereo not given),39.9 µM (active),inactive,inactive,inactive,–,inactive,–,inactive,inactive,–,–,inactive,–,9.69 µM (active),inactive,–,–,–,–
CC[C@H]1OC(=O)[C@H](C)[C@@H](O[C@H]2C[C@@](C)(OC)[C@@H](O)[C@H](C)O2)[C@H](C)[C@@H](O[C@@H]2O[C@H](C)C[C@H](N(C)C)[C@H]2O)[C@](C)(O)C[C@@H](C)C(=O)[C@H](C)[C@@H](O)[C@]1(C)O,inactive,inactive,inactive,inactive,–,inactive,inactive,–,inactive,inactive,inactive,–,inactive,inactive,inactive,–,–,–,–

# Reference: PubChem BioAssay (Tox21)
